Source: PubChem BioAssay
PfHsp90 set2: growth inhibition of PfHsp90-expressing yeast, primary screen, antimalarial PfHsp90 inhibitor project, S. cerevisiae, BacTiter-Glo luminescence, single point, set 2. 310,000 compounds, 0.32% hits. AID 504621, 2011. inhibition, % at 9.4 µM. BacTiter-Glo ATP, 48 h; yeast lacking PDR1 and PDR3 efflux regulators;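 active means every replicate shows inhibition above about 80%, whatever the replicate mean, limit read from the data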;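 further: 0% = DMSO neutral controls and 100% = 20 µM radicicol positive controls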
NLRP3 yeast inh: NALP3 inflammasome inhibitors in reconstituted yeast, primary screen, luminescence, uHTS; inhibition, % at 10 µM; 330,000 compounds, 0.39% hits; Yeast reconstituted NLRP3/ASC/caspase-1, beta-gal luminescence, 24 h;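 active means inhibition of 50% or more; inactive means inhibition below 50%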;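 further: plate controls were induced DMSO wells for no effect and uninduced yeast grown without galactose for full effect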
tim23-1 inh: growth inhibitors of tim23-1 mutant yeast, primary screen, luminescence, uHTS; S. cerevisiae tim23-1 growth, BacTiter-Glo luminescence, 24 h; inhibition, % at 20 µM; 330,000 compounds, 1.3% hits; AID 463212, 2010;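 active means growth inhibition of the mutant yeast at or above 50%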;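 further: temperature-sensitive mutant grown at 25 °C; plate controls were DMSO-treated mutant yeast for no effect and medium wells lacking yeast for full effect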
tim10-1 inh: growth inhibitors of tim10-1 mutant yeast, primary screen, luminescence, uHTS; S. cerevisiae tim10-1 ts strain growth, BacTiter-Glo, 24 h; inhibition, % at 20 µM; 330,000 compounds, 2.2% hits; AID 463190, 2010;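 active means inhibition of at least 40%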;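 further: mutant grown at 25 °C; 0% = DMSO wells with yeast and 100% = wells holding no yeast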
NALP1 inh: NALP1 inflammasome inhibitors in reconstituted yeast, colorimetric, S. cerevisiae, triplicate retest | S. cerevisiae NALP1/ASC/caspase-1 growth, X-gal OD620, 72 h | AID 2071, 2009 | inhibition, % at 10 µM | 280,000 compounds, 0.61% hits; in the data active means inhibition mostly above about 24%, no sharp cut-off; inactive means mostly below about 32%
TIM10 inh: growth inhibitors of isogenic TIM10 control yeast, primary screen, counter-screen for tim10-1 yeast inhibitor project, luminescence, uHTS; 330,000 compounds, 1.4% hits; AID 463195, 2010; inhibition, % at 10 µM; S. cerevisiae TIM10 strain growth, BacTiter-Glo luminescence, 24 h;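 active means inhibition of 40% or more at the single tested concentration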;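 further: wild-type TIM10 isogenic control strain grown at permissive 25 °C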
NALP3 confirm: NALP3 inhibitors retested in yeast, confirmation, luminescence, single concentration | inhibition, % at 10 µM | 1,300 compounds, 81% hits | shares compounds with NLRP3 yeast inh | AID 435006, 2010 | yeast expressing human NALP3; in the data active means inhibition above about 48%
Casp1 ASC ctr: CASP1-PYCARD signaling inhibition in yeast, confirmatory test, counterassay for NLRP3 inhibitor program, one-dose; shares compounds with NLRP3 yeast inh; yeast expressing Caspase-1-ASC, luminescence counter screen; inhibition, % at 10 µM; 1,000 compounds, 66% hits
NALP3 yeast rt: NALP3 inhibitors in yeast, repeat test, confirmation, luminescence, single concentration, retest. shares compounds with NLRP3 yeast inh. yeast expressing human NALP3, luminescence read-out. inhibition, % at 10 µM. 1,000 compounds, 53% hits
* hit, by the source's call; . = no result given. The list is not random: actives were taken first. Their share in the collection is about 4.2%. Unless noted, no stated cut-off is given here; in the data, active means inhibition above about 50%; inactive means the rest.

SMILES | PfHsp90 set2 | NLRP3 yeast inh | tim23-1 inh | tim10-1 inh | NALP1 inh | TIM10 inh | NALP3 confirm | Casp1 ASC ctr | NALP3 yeast rt
CCCCCCCCCCS(=O)(=O)N/N=C/c1ccc(O)cc1 | -4 | 50* | -21 | 31 | 18 | 21 | 70* | 44 | 47
COc1cc(NC(=O)C2CCN(S(=O)(=O)c3ccc4[nH]c(=O)oc4c3)CC2)cc(OC)c1 | 2 | 2 | -8 | 1 | 7 | 6 | . | . | .
CCN(CC)c1ncnc2sc3c(c12)CCC3 | . | 61* | 34 | 33 | 16 | 0 | 64* | 67* | 57*
CCOC(=O)CSc1nnc2c(n1)C1(C)CCC2C1(C)C (stereo not given) | . | -3 | 18 | 23 | 20 | 2 | . | . | .
O=C1c2ccsc2SCCN1Cc1ccccc1Cl | 6 | 51* | 3 | 3 | 5 | -13 | 57* | 44 | 47
O=C(C[C@H]1C/C=C\CCCC(=O)OC[C@H]2CCCN2C1=O)NCCO | -16 | 1 | 0 | 1 | . | -2 | . | . | .
CSc1nc2ccc(S(=O)(=O)N3CCCCC3)cc2s1 | . | 63* | 9 | -7 | 14 | -5 | 82* | 48 | 26
CCCCCCO | -11 | 11 | 4 | 5 | . | 6 | . | . | .
O=C(Nc1ccc(Br)cn1)c1cccc2ccccc12 | 6 | 52* | 44 | 34 | . | 2 | 21 | . | .
COc1ccc(C(C(=O)NC2CCCCC2)N(C(=O)CCl)c2ccc(Cl)cc2)cc1 (stereo not given) | 19 | 1 | 17 | 21 | 16 | 19 | . | . | .
c1ccc2oc(SCc3cn4ccccc4n3)nc2c1 | -9 | 56* | 39 | 17 | 23 | 5 | 69* | 69* | 53*
Cc1ccc([N+](=O)[O-])cc1NC(=O)c1ccc(C(C)(C)C)cc1 | 20 | 57* | 23 | 25 | -15 | 17 | 51* | 44 | 28
COC(=O)c1ccc(CNCC(O)COc2ccc(-c3ccccc3)cc2)cc1 (stereo not given) | -28 | 39 | -32 | -24 | 24 | 16 | . | . | .
O=C1CNC(=S)N1c1nc2ccccc2s1 | 3 | 54* | 43 | -11 | . | 21 | 62* | 54* | 59*
COc1ccc(CNCC(O)COc2ccc(C(C)(C)c3ccccc3)cc2)cc1 (stereo not given) | 12 | 53* | 38 | -7 | 17 | -11 | 76* | . | .
O=C(CSc1ncnc2c1oc1ccccc12)NCc1ccc(F)cc1 | -23 | 55* | 26 | 7 | 8 | -18 | 63* | 43 | 29
CC(C)COP(=O)(OCC(C)C)C(Nc1ccccc1)c1ccc(F)cc1 (stereo not given) | -15 | 4 | 46 | 15 | 20 | 25 | . | . | .
COc1cc(NC(=O)CN2C(=O)CN(C)C2=O)c(C)cc1[N+](=O)[O-] | -8 | 81* | -19 | 12 | 17 | 7 | 34 | . | .
CC(=O)c1ccc(S(=O)(=O)NC2CC(=O)N(c3ccc(Cl)cc3)C2)cc1 (stereo not given) | -23 | 19 | 14 | 11 | . | 2 | . | . | .
COc1ccc(C(=O)c2no[n+]([O-])c2C(=O)c2ccc(OC)cc2)cc1 | . | 70* | 32 | 7 | 21 | 4 | 80* | 81* | 62*
COc1cccc(-c2nn(-c3ccccc3)cc2C(=O)Nc2nccs2)c1 | -41 | 19 | 25 | 31 | 32 | 30 | . | . | .
CCSc1oc(-c2ccco2)nc1S(=O)(=O)c1ccc(C)cc1 | 19 | 52* | 25 | -4 | 15 | -13 | 50* | 50* | 46
CC(=O)Nc1ccc(NS(=O)(=O)c2cc(-c3cnc(C4CC4)o3)ccc2C)cc1 | -6 | -5 | -1 | 1 | -12 | 1 | . | . | .
Clc1ccccc1Cn1nnc2c(Nc3ccccc3)ncnc21 | -9 | 62* | 30 | 10 | -6 | 10 | 74* | 55* | 57*
CN(CC(=O)N1CCc2ccccc2C1)c1ccccc1 | -3 | 55* | 12 | -5 | 30 | 2 | 43 | 45 | 55*
SMILES | PfHsp90 set2 | NLRP3 yeast inh | tim23-1 inh | tim10-1 inh | NALP1 inh | TIM10 inh | NALP3 confirm | Casp1 ASC ctr | NALP3 yeast rt
COc1ccc(-c2nnc(SCc3cccc(C#N)c3)o2)cc1 | 3 | 54* | 21 | -24 | 0 | 8 | 37 | . | .
Cc1ccccc1NC1=CC(=O)CC(C)(C)C1 | -22 | 9 | -9 | 14 | -18 | -5 | . | . | .
O=c1c2cc(Br)ccc2nc(-c2ccc([N+](=O)[O-])cc2)n1O | 2 | 53* | 47 | 17 | -6 | -9 | 79* | 46 | 62*
COc1ccc(CN2CCNC(=O)C2CC(=O)N(C)CC2CCOCC2)cc1C (stereo not given) | -7 | 19 | 3 | -2 | 23 | -3 | . | . | .
O=C(NCc1ccco1)C(=O)c1cn(CC(=O)N2CCCCC2)c2ccccc12 | 0 | 9 | 20 | 22 | -6 | 16 | . | . | .
COc1cccc2cc(C(=O)CS(=O)(=O)c3ccc(C)cc3)c(=O)oc12 | -16 | 9 | 37 | 33 | 4 | -4 | . | . | .
CCc1ccc(NC2=CC(=O)C(=O)c3ccccc32)cc1 | -98 | 36 | 2 | 8 | . | 25 | . | . | .
CCc1ccc2oc(-c3ccc(OC)cc3)cc(=Nc3cccc(C(=O)O)c3)c2c1 | 17 | 40 | 21 | 16 | 4 | 15 | . | . | .
COc1ccc(Cl)cc1C(=O)Nc1nc2ccccc2[nH]1 | 25 | 72* | 31 | -23 | 38* | 22 | 78* | 77* | 72*
Cc1ccc(Nc2ccc3nonc3c2[N+](=O)[O-])cc1 | -12 | 4 | 7 | 12 | 5 | 14 | . | . | .
C/C(=N\NC(=S)NCCc1ccccc1)c1ccc(Cl)cc1Cl | -1 | 58* | 34 | 22 | -10 | 31 | 39 | 77* | 58*
c1ccc(CNc2nc(-c3cccnc3)nc3ccccc23)cc1 | -1 | 20 | 39 | 26 | 9 | -27 | . | . | .
Cc1cccn2c(=O)nc(SCC(=O)N3CCN(c4ccccc4)CC3)nc12 | -3 | 2 | 3 | -6 | . | 4 | . | . | .
Cc1[nH]nc(SCC(=O)NCc2ccc(Cl)cc2)c1[N+](=O)[O-] | 17 | 6 | 7 | 16 | -6 | 13 | . | . | .
